Shown are actives, neighbours in structure and some others; about 1.8% of the full set was active somewhere.
PTHR1 agonist – agonists of human PTHR1 parathyroid hormone receptor | HEK293 GP2 PTHR1 cells, GloSensor cAMP luminescence, 1 h | Potency, µM (doses to about 115 µM), usual class: activators | 0.075% of 410,000 active | Q03431; note: nearly all actives have a fitted effect of over 55% in size
Target sequence (Q03431 whole entry, looked up): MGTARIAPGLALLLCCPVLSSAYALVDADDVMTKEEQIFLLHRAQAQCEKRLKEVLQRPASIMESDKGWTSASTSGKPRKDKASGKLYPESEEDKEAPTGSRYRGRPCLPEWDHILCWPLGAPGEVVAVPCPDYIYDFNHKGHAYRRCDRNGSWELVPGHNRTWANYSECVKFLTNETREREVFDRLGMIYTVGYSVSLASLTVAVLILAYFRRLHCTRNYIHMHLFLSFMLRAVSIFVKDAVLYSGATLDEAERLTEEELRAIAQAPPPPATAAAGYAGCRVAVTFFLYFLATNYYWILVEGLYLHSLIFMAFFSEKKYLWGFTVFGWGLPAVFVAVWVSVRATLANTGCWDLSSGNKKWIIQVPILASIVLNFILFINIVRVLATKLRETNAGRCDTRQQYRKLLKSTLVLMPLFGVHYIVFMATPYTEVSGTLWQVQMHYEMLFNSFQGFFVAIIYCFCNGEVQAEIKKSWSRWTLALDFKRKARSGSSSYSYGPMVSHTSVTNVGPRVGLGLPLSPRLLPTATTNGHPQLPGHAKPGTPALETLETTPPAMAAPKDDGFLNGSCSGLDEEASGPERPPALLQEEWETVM
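HEK-293-derived GP2 cells expressing PTHR1 and a GloSensor cAMP reporter, 3,000/well, plated overnight, given luciferin plus IBMX (each 0.5 mM as added) for 1 h at 37 °C, then compound for 1 h at 37 °C. Luminescence was read after 15 min at room temperature.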
GCN5L2 inh – blocks human GCN5L2 histone acetyltransferase. Q92830. Potency, µM (top dose mostly 58.9 µM), most hits filed as inhibitors. 0.21% of 390,000 active. GCN5L2 HAT assay, ThioGlo1 CoA-SH fluorescence
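Fluorescence readout, Ex340nm/Em540nm: ThioGlo1 (50uM final) reacts with free CoA thiol released as 20nM GCN5L2 acetylates H3(1-25) peptide (75uM) using acetyl-CoA (70uM). Compound and enzyme sat 15 min beforehand; 20 min room-temperature reaction.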
HEK293 tox – cytotoxic in the GLP-1 receptor inverse agonist counter-screen | HEK293 cAMP-luciferase reporter cells, luminescence, 24 h | Potency, µM (highest dose often 38.3 µM), most hits filed as inhibitors | 0.13% of 410,000 active;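 note: loss of luciferase light is scored as toxicity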
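A 23 nL compound transfer followed 12 hours of cell culture at 37 deg C; exposure then lasted 24 hr. Luciferase assay detection reagent was dispensed and plates read for luminescence after a 12 min room-temperature wait.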
GLP-1R inv ag – GLP-1 receptor (human) inverse agonism | AID 624417 | Potency, µM (top dose mostly 38.3 µM), usual class: inhibitors | 1.6% of 410,000 active | HEK293 GLP-1R CRE-luciferase, luminescence, 24 h; GLP-1R form is constitutively active; note: nearly all actives have a fitted effect of over 55% in size
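Stable HEK293 clone (constitutively active GLP-1R + cAMP-response luciferase); 200 cells/uL plated, 12 h pre-culture, compound 24 hr, 37 deg C/5% CO2; detection reagent 12 min RT; luminescence.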
GLP-1R agonist – activates the human GLP-1 receptor | P43220 | HEK293 GLP-1R CRE-luciferase, luminescence, 4-6 h; cells express a hypersensitive GLP-1R form | Potency, µM (doses to about 45.6 µM), most hits filed as activators | 0.007% of 380,000 active
RGS4 inhibitor – blocks human RGS4-accelerated GTP hydrolysis | P49798 | Potency, µM (series often up to 114 µM), usual class: inhibitors | Transcreener GDP fluorescence polarization, RGS4-accelerated GTP hydrolysis | 0.039% of 390,000 active; note: nearly all actives have a fitted effect of over 75% in size
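MLSMR compounds (23 nl, pin-transferred) preincubated 10 min at room temperature with a 500nM (2x) first reagent, then RGS4 at 900nM (2x) plus Transcreener GDP mix added; fluorescence polarization (620/688 nm) read before and after 90 min at 30 °C.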
Numbers stand for hits; - = inactive; ? = inconclusive; . = no result given; [ ] = remark or other dose. Calls come from the whole dose curve; as a rule, active = well fitted curve in the direction sought with a large enough effect; inconclusive = small, poorly fitted or top-dose-only effect, or another doubt; inactive = no such curve, though single readings can be large; an effect the other way counts as inactive or inconclusive.

SMILES	PTHR1 agonist	GCN5L2 inh	HEK293 tox	GLP-1R inv ag	GLP-1R agonist	RGS4 inhibitor
O=C1c2[nH]nc(-c3ccccc3O)c2C(c2cccc(Br)c2)N1Cc1ccncc1 (stereo not given)	-	-	?	13µM	.	-
COc1ccc(S(=O)(=O)N2CCN(c3ccccc3F)CC2)cc1-c1noc(C)n1	-	15.8µM	-	-	.	?
OC[C@@H](O)[C@H](O)C(/C=N/Nc1ccccc1)=N\Nc1ccccc1	-	-	?	2.5µM	-	-
COCCNCc1nc2sc(C)c(-c3ccccc3)c2c(=O)[nH]1	-	-	?	11µM	-	-
CC(=O)O[C@H](C)OC(=O)[C@@H](C)c1ccc(-c2ccccc2)c(F)c1	.	.	.	.	-	.
C[C@@H]1CC=C[C@H]2[C@H]1C(=O)N(Cc1ccccc1)[C@H]2c1ccc(-c2ccc(N(C)C)cc2)cc1F	-	-	-	7.9µM	-	-
CCn1cc(C(=O)NCCN(CC(C)C)CC(C)C)c(=O)c2cc(S(=O)(=O)N3CCOCC3)ccc21	-	-	-	7.9µM	-	-
O=C(c1cnn2c1NC(c1ccco1)CC2C(F)(F)F)N1CCN(c2cccc(Cl)c2)CC1 (stereo not given)	-	?	?	2.2µM	-	-
O=C1C(Cl)=C(Nc2ccccc2)C(=O)c2ccccc21	-	-	?	-	-	-
C=CCNC(=O)c1onc(CSc2ccc(Cl)cc2)c1C(=O)NCC=C	-	-	?	13µM	-	-
CCc1ccccc1NC(=O)/C(=C/c1ccco1)c1ccccc1	-	?	-	7.1µM	-	-
COc1ccc(Cn2cc(CN3CC(N4CCN(C5CCN(C)CC5)CC4)CS3(=O)=O)nn2)cc1 (stereo not given)	-	.	-	-	-	.
C=CCn1c(O)c(/C=C2\C=NN=C2c2ccccc2)sc1=S	-	?	?	-	-	-
COc1ccc(S(=O)(=O)NC(C)C(=O)N2CCCC2)cc1C (stereo not given)	-	-	-	-	-	-
N#C/C(C(=O)N1CCCCC1)=C1\Nc2ccccc2S1	-	-	-	-	-	-
Clc1ccc2[nH]c3c(c2c1)CNCC3	-	-	-	10µM	-	-
C=CCOc1ccc(C=CC(=O)c2c(O)c(OC)c(OC)c(OC)c2OC)cc1	-	.	-	7.9µM	-	-
O=C(Nc1ccc2nc3n(c(=O)c2c1)CCCCC3)c1cc([N+](=O)[O-])ccc1F	-	-	?	11µM	-	-
Cc1ccc(/C=C/C(=O)N2CC(=O)Nc3ccccc32)o1	-	22.4µM	-	-	-	-
O=C(NCCn1cc(SCc2ccc(F)cc2)c2ccccc21)c1c(F)cccc1F	-	-	-	?	-	-
COc1cc(C(=O)O[C@H]2C/C(C)=C/CC[C@@]3(C)O[C@@H]3[C@H](O)[C@@H]2C(C)C)cc(OC)c1OC	-	-	-	13µM	-	-
Cc1ccc(OCCOC(=O)c2c(-c3ccccc3)noc2C)cc1	-	-	-	?	-	-
Cc1ccc2oc(C(=O)NCc3ncc(C)[nH]3)c(C)c2c1	-	?	-	?	-	-
CSc1cccc(NC(=S)Nc2cc(C)ccc2C)c1	-	-	-	?	-	-
COc1cc(-c2ccc(N=Nc3ccc4c(S(=O)(=O)O)cc(S(=O)(=O)O)c(N)c4c3O)c(OC)c2)ccc1N=Nc1ccc2c(S(=O)(=O)O)cc(S(=O)(=O)O)c(N)c2c1O	.	4µM	.	.	.	-
SMILES	PTHR1 agonist	GCN5L2 inh	HEK293 tox	GLP-1R inv ag	GLP-1R agonist	RGS4 inhibitor
CN1CCN(C(=O)CCCN2C(=O)/C(=C/c3ccc(Cl)cc3)SC2=S)CC1	-	-	?	10µM	-	-
Cn1cccc1/C=N\NC(=O)C1COc2ccc(C(C)(C)C)cc2O1 (stereo not given)	-	-	-	10µM	-	-
CCCc1cc(C(=O)Nc2ccc(C(=O)c3ccccc3)cc2)n(C)n1	-	-	-	?	-	-
CCOC(=O)c1[nH]c2c(c1Cc1ccccc1)C(=O)CC(c1ccccc1)C2 (stereo not given)	-	-	-	11µM	.	-
CC(C)(C)n1nnnc1C(c1cccs1)N1CCCC2(CCCCC2)C1 (stereo not given)	-	-	-	-	-	-
Cc1c(C=NNc2ccccc2)[nH]c(=O)[nH]c1=O	-	.	?	?	-	-
C[C@H](NC(=O)c1nc[nH]c1C(=O)N[C@@H](Cc1ccccc1)C(=O)OC(C)(C)C)C(=O)OC(C)(C)C	-	-	-	?	-	-
COC(=O)c1ccc(NC(=S)NC2CC2)cc1	-	-	-	-	-	-
CCCN(CCc1cccs1)[C@H]1CCc2c(O)cccc2C1	.	-	.	.	-	.
Cc1ccc(C(=O)C[n+]2cc(Br)cc(Br)c2)cc1	-	-	-	-	-	-
CCCC[C@@H]1CCCO[C@@](C(=O)NCc2ccccn2)(C(F)(F)F)C1	-	.	-	5.01µM	-	-
O=S(=O)(Nc1ccc2oc3c(c2c1)CCCC3)c1cc(Cl)ccc1Cl	-	-	-	11.2µM	.	-
CCCOc1cc(C)c(Cl)cc1S(=O)(=O)N(CC)CC	-	-	-	2.51µM	-	-
C/C(=N\NC(=O)C(C)n1nc(C)c([N+](=O)[O-])c1C)c1ccccc1O (stereo not given)	-	-	3.16µM	?	-	-
COc1cc(-c2cc3nc(NCc4ccco4)ccn3n2)cc(OC)c1OC	-	.	-	?	-	.
CC(=O)c1ccc(Nc2c3ccccc3cc3occc23)cc1	.	-	.	.	.	.
CCOC(=O)c1c(C)[nH]c(C(=O)OCC(=O)N2c3ccccc3CC2C)c1C (stereo not given)	-	-	-	8.9µM	-	-
CCOc1ccc(CCNC(=O)c2nn(C)c3c2CSc2ccccc2-3)cc1	-	-	-	10µM	.	-
C=CCn1c(CNC(=O)c2ccccc2F)nnc1SCC(=O)NC(C)c1ccccc1 (stereo not given)	-	-	-	-	-	-
COCCn1ccc2c(OCC(=O)NCc3ccc(C)cc3)cccc2c1=O	-	-	-	-	-	-
Cc1ccc(-c2[nH]ncc2/C=C(\C#N)C(=O)NC2CCCCC2)cc1	-	-	-	7.9µM	-	-
Cc1ccc(C2CN(c3ccccc3)CC2C(=O)c2ccc(F)cc2)cc1 (stereo not given)	-	-	-	10µM	-	-
COC(=O)c1ccc(CCc2cc(O)c(Br)cc2O)cc1	-	.	-	-	-	?
